# Experimental data taken from the supplement of paper PMC11219838.
# Test system: Meloidogyne hapla J2
# Assay: proportion of mobile M. hapla J2 relative to DMSO control (fraction of DMSO control); higher = more viable, less nematicidal, active = 0.7 or less
# Details: 60 µM; 5 days; temperature: 20 °C
# Experimental: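 DODA library (846 commercial 1,3,4- and 1,2,4-oxadiazole compounds plus commercial nematicide controls) screened at a single dose of 60 µM (0.6% DMSO) in 96-well plates, two biological replicates. Read-outs: C. elegans N2 L1 survival/reproduction score at day 6, 20 °C (0: 0-10 worms, 1: 11-20, 2: 21-50, 3: >50, 4: overgrown/starved). C. elegans daf-2 dauer, D. dipsaci and M. hapla J2 mobility at day 5, 20 °C, and P. penetrans mobility at day 5, 20 °C, each relative to DMSO controls. M. hapla egg hatching at day 12, 25 °C, relative to the mean of 8 DMSO wells on the same plate.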
row,SMILES,proportion of mobile M. hapla J2
1,COc1ccc(-c2noc(COc3ccc(Br)cc3)n2)cc1,1 (inactive)
2,O=C(CSc1nnc(-c2ccc(Br)cc2)o1)OCc1ccccc1,1.02 (inactive)
3,Cc1cc(Cl)ccc1OCc1nc(-c2ccncc2)no1,1.02 (inactive)
4,Brc1ccccc1-c1nc(-c2ccccn2)no1,0.678 (active)
5,COc1ccc(CC(=O)Nc2ccc(-c3noc(-c4ccccc4Br)n3)cc2)cc1,1.08 (inactive)
6,COc1cccc(-c2nnc(SCc3ccccc3)o2)c1,0.985 (inactive)
7,CCOC(=O)c1sc(NC(=O)CSc2nnc(-c3ccc(Cl)cc3)o2)c(C#N)c1C,0.929 (inactive)
8,Ic1ccc(CSc2nnc(-c3ccccc3)o2)cc1,0.991 (inactive)
9,Brc1ccc(OCc2nc(-c3ccc4c(c3)OCO4)no2)cc1,0.943 (inactive)
10,CCNC(=O)c1ccccc1-c1nc(-c2ccc(F)cc2)no1,0.998 (inactive)
11,COc1ccccc1OCc1nc(-c2cccc(Br)c2)no1,0.499 (active)
12,CC(C)Oc1ccc(-c2nc(-c3ccccn3)no2)cc1,0.943 (inactive)
13,CCC(=O)Nc1ccccc1-c1nc(-c2ccccn2)no1,0.865 (inactive)
14,Clc1ccc(OCc2nc(-c3ccc(Br)o3)no2)cc1,0.945 (inactive)
15,c1cncc(-c2noc(-c3cccc4ccccc34)n2)c1,1.04 (inactive)
16,Cc1ccc(SC(C)c2nc(-c3ccncc3)no2)cc1 (stereo not given),0.861 (inactive)
17,CCCC(=O)Nc1ccccc1-c1nc(-c2ccccn2)no1,0.965 (inactive)
18,Cc1ccccc1OCc1nc(-c2cccs2)no1,0.753 (inactive)
19,COc1ccc(-c2noc(-c3ccc(C)cc3)n2)cc1,0.998 (inactive)
20,COc1ccc(-c2noc(-c3ccccc3Br)n2)cc1,0.765 (inactive)

row,SMILES,proportion of mobile M. hapla J2
1,C=C(C)COc1ccc(-c2nc(-c3cccnc3)no2)cc1,0.919 (inactive)
2,CCn1c(SCc2nc(-c3ccccc3)no2)nc2ccccc21,1.02 (inactive)
3,COc1nc(-c2ccc(C)cc2)ccc1-c1noc(C)n1,0.9 (inactive)
4,O=C(CSc1nnc(-c2ccccc2)o1)NC1CCCCC1,1.01 (inactive)
5,Clc1cc(Br)ccc1OCc1nc(-c2ccccn2)no1,1.01 (inactive)
6,COc1ccc(Cl)cc1-c1noc(-c2cccc(C)c2)n1,1.05 (inactive)
7,COc1ccc(-c2nnc(SCC(=O)OCc3ccccc3)o2)cc1,0.953 (inactive)
8,COc1ccc(Cl)cc1-c1noc(COc2ccc(Cl)cc2)n1,0.964 (inactive)
9,CC(C)(C)c1ccc(-c2nc(-c3ccncc3)no2)cc1,1.03 (inactive)
10,COc1ccc(Cl)cc1-c1noc(COc2ccccc2C)n1,0.977 (inactive)
11,COc1ccc(-c2nnc(SCC(=O)N3CC(C)CC(C)C3)o2)cc1 (stereo not given),1.05 (inactive)
12,COc1ccc(-c2nnc(SCC(=O)c3ccc(C)o3)o2)cc1,1 (inactive)
13,COc1ccc(-c2nnc(SCc3ccc(Cl)cc3Cl)o2)cc1,1.04 (inactive)
14,COc1ccccc1NC(=O)CSc1nnc(-c2ccccc2)o1,1.04 (inactive)
15,FC(F)(F)c1cccc(-c2noc(-c3ccc4c(c3)OCO4)n2)c1,1.06 (inactive)
16,O=C(CSc1nnc(-c2ccco2)o1)Nc1ccc(Br)cc1,1.05 (inactive)
17,Cc1ccc(-c2nc(-c3cccnc3)no2)c(C)c1,1.1 (inactive)
18,COc1cccc(-c2noc(CSc3ccc(Cl)cc3)n2)c1,1.03 (inactive)
19,CSc1ccccc1-c1nc(-c2cccnc2)no1,1.07 (inactive)
20,c1ccc(-c2noc(C3COc4ccccc4O3)n2)cc1 (stereo not given),0.953 (inactive)
